Assay [1] in a line: qHTS assay to identify small molecule antagonists of the sonic hedgehog signaling (Shh) pathway (AID 1259369; calls by dose curve; further: nearly all actives have a fitted effect of over 45% in size). The method, boiled down:
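NIH/3T3-derived Gli1-Luc reporter cells plated 4 h, dosed with compound, then stimulated with conditioned medium for 24 h at 37 C. Firefly luciferase luminescence read after 30 min with detection reagent at room temperature.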

The nature of assay [2]: qHTS assay to identify small molecule agonists of the androgen receptor (AR) signaling pathway in the presence of an antagonist - cell viability counter screen (AID 1259379).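 Further: MDA-kb2 human breast cancer cells carrying an MMTV luciferase reporter; series mostly up to about 92 µM; nearly all actives have a fitted effect of over 25% in size.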 The essentials:
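MDA-kb2 cells (MMTV-luciferase, AR/GR), 3,000/well, 5 h attachment, then 3.0 µM nilutamide (final) and compounds at 15 concentrations. Viability by CellTiter-Fluor fluorescence after 16 h at 37 °C, 0% CO2, in the reporter wells.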
In general terms: Quantitative high-throughput screening tests each substance at several concentrations.

The nature of assay [3]: qHTS assay to identify small molecule agonists of the estrogen receptor beta (ER-beta) signaling pathway - cell viability counter screen (AID 1259380). Further: nearly all actives have a fitted effect of over 30% in size. Further: potency means the concentration at half of the fitted maximal effect. The essentials: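 ER-beta-UAS-bla HEK293T cells in medium with 2% charcoal-stripped FBS, pre-incubated 6 hr, then treated 16 hr at 37C. Cytotoxicity read in the same wells by CellTiter-Glo luminescence after 30 min at room temperature.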

The target of assay [4] is Androgen receptor (Homo sapiens) (UniProt P10275). Description: qHTS assay to identify small molecule agonists of the androgen receptor (AR) signaling pathway in the presence of an antagonist (AID 1259381; calls by dose curve; further: nearly all actives have a fitted effect of over 15% in size; further: potency means the concentration at half of the fitted maximal effect). The essentials:
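MDA-kb2 cells carrying MMTV-luciferase (AR/GR responsive), 3,000 cells/well, co-treated with 3.0 uM nilutamide final. Compounds at 15 concentrations, 16 hr at 37C without CO2. Luciferase luminescence read after 30 min with ONE-Glo.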

A short description of assay [5]: qHTS assay to identify small molecule antagonists of the estrogen receptor beta (ER-beta) signaling pathway - cell viability counter screen (AID 1259382).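 Further: HEK293T cells carrying ER-beta-UAS-bla reporter stimulated with estradiol; series mostly up to about 92 µM; nearly all actives have a fitted effect of over 55% in size.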 The essentials:
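ER-beta-UAS-bla HEK293T cells in 2% charcoal-stripped FBS medium, treated with compound plus 1 nM 17-beta-estradiol for 16 h at 37C. Viability read by CellTiter-Glo luminescence after 30 min at room temperature in the same wells.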

Assay [6] in a line: qHTS assay to identify small molecule agonists or antagonists of the thyroid stimulating hormone receptor (TSHR) signaling pathway - wild type cell line counter screen (AID 1259384; calls by dose curve). The method, boiled down: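 Counter screen in untransfected Hek293: compounds (15-point titration, triplicate) plus phosphodiesterase inhibitor Ro20-1724 added after 18 h plating; 30 min RT. Intracellular cAMP via competitive d2/cryptate immunoassay, 1 h incubation.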

The nature of assay [7]: qHTS assay to identify small molecule agonists of the estrogen receptor alpha (ER-alpha) signaling pathway in the presence of an antagonist - cell viability counter screen (AID 1259386).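 Further: series mostly up to about 92 µM; cells exposed to compounds for 22 h at 37 °C before the viability read; nearly all actives have a fitted effect of over 30% in size.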 The essentials:
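Cell viability in VM7Luc4E2 cells (endogenous full-length ER-alpha) measured by CellTiter-Fluor fluorescence in the same wells as the luciferase screen. Cells pre-cultured 5 days in charcoal-stripped serum, then treated 22 h with compounds at 15 concentrations plus 10.0nM ICI-182,780.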

In assay [8] the target is Progesterone receptor (Homo sapiens) (UniProt P06401). Description: qHTS assay to identify small molecule agonists of the progesterone receptor (PR) signaling pathway (AID 1346784; calls by dose curve; further: nearly all actives have a fitted effect of over 30% in size). The essentials: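 PR-UAS-bla HEK 293T cells carrying a UAS-driven beta-lactamase reporter were seeded in medium with 2% charcoal-stripped FBS, preincubated 6 hr at 37C, then exposed to compounds in DMSO for 16 hr; agonism was read by LiveBLAzer B/G FRET fluorescence.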
Sequence of Progesterone receptor (Homo sapiens) (P06401 whole entry, looked up): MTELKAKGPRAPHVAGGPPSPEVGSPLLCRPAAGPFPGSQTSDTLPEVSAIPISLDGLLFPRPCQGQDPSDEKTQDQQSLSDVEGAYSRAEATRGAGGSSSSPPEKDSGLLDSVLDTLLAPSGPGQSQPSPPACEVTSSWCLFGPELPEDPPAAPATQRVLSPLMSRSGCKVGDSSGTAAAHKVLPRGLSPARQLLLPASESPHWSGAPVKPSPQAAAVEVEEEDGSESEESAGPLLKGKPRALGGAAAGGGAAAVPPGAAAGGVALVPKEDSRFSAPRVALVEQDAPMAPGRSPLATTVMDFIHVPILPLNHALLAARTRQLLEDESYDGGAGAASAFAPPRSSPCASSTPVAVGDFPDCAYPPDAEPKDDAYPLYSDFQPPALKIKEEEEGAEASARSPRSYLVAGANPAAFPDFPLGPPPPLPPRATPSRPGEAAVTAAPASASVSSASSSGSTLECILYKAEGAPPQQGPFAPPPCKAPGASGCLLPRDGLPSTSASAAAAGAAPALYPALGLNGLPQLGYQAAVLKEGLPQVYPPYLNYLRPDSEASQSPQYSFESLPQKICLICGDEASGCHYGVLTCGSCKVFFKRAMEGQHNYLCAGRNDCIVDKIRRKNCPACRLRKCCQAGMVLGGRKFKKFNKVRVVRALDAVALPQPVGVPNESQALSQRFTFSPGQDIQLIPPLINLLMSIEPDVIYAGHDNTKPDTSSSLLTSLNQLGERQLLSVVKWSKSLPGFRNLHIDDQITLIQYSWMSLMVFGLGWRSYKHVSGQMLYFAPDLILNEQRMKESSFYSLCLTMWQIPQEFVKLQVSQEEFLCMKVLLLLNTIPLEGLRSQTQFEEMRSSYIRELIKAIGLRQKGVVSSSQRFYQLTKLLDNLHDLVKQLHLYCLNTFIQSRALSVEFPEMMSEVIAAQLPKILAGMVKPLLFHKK

Assay [9] has the same target. Description: qHTS assay to identify small molecule antagonists of the progesterone receptor (PR) signaling pathway (AID 1346795; active means well fitted inhibition curve with a large enough effect in the signal ratio in the repeat runs, not every such curve was filed as active; the % refers to the signal ratio; further: potency means the concentration at half of the fitted maximal effect). The method, boiled down: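 PR-UAS-bla HEK293T cells carrying a UAS-driven beta-lactamase reporter were plated in medium with 2% charcoal-stripped FBS and rested 6 hr at 37C. Compounds were added with 1 nM R5020 (final) for 16 hr, then FRET substrate loaded 2 hr at room temperature.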

A short description of assay [10]: qHTS assay to identify small molecule antagonists of the progesterone receptor (PR) signaling pathway - cell viability counter screen (AID 1346798). Further: nearly all actives have a fitted effect of over 50% in size. Further: potency means the concentration at half of the fitted maximal effect. On activity change, negative = cytotoxicity: series mostly up to about 92 µM. The method, boiled down: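 PR-UAS-bla HEK293T cells in medium with 2% charcoal-stripped FBS were treated with compounds plus R5020 for 16 hr at 37C. Cell viability was then read by CellTiter-Glo luminescence after 30 min at room temperature in the same wells.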

Assay [11] is described as follows: qHTS assay to identify small molecule antagonists of the TGF-beta/Smad signaling pathway - cell viability counter screen (AID 1346824). Further: nearly all actives have a fitted effect of over 50% in size. The essentials:
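Cytotoxicity counter-screen run in the same wells as the beta-lactamase Smad reporter read: CellTiter-Glo luminescence after 30 min at room temperature. HEK 293T SBE-bla cells had 5 hr compound exposure at 37 C with TGF-beta1 (0.25 ng/mL stock).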

The nature of assay [12]: qHTS assay to identify small molecule agonists of the TGF-beta/Smad signaling pathway - cell viability counter screen (AID 1346829). Further: top concentration of the series differs between compounds; nearly all actives have a fitted effect of over 45% in size. The method, boiled down:
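Cytotoxicity counter screen: CellTiter-Glo luminescence (30 min, room temperature) measured in the SBE-bla HEK 293T reporter wells after 5 hr compound treatment at 37 C and the 2 hr substrate step.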

Assay [13] can be described thus: qHTS assay to identify small molecule agonists of the TGF-beta/Smad signaling pathway (AID 1346859; active means well fitted activation curve with a large enough effect in the signal ratio in the repeat runs, not every such curve was filed as active; the % refers to the signal ratio; further: series mostly up to about 77 µM). The method, boiled down:
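HEK 293T cells stably carrying a beta-lactamase reporter driven by the Smad binding element were seeded overnight, exposed to DMSO-dissolved compounds for 5 hr at 37 C, 5% CO2, then loaded with FRET substrate for 2 hr at room temperature.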

The target of assay [14] is Thyrotropin-releasing hormone receptor (Homo sapiens) (UniProt P34981). Description: qHTS assay to identify small molecule antagonists of the thyrotropin-releasing hormone receptor (TRHR) signaling pathway (AID 1346877; active means well fitted inhibition curve with a large enough effect in the repeat runs, not every such curve was filed as active; further: series mostly up to about 51 µM). The essentials:
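TRHR-expressing HEK293 cells loaded with calcium dye for 2 h at 37 C; compounds pre-incubated 5 min at room temperature before TRH challenge at 1 nM final. Intracellular calcium fluorescence read kinetically for 3 min; 15 concentrations in triplicate.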

The target is the same in assay [15]. The assay can be described thus: qHTS assay to identify small molecule agonists of the thyrotropin-releasing hormone receptor (TRHR) signaling pathway (AID 1346891; calls by dose curve; further: series mostly up to about 58 µM). The essentials:
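TRHR-expressing HEK293 cells were plated 18 h at 37 °C/5% CO2, loaded with calcium dye 2 h at 37 °C, then given compound in DMSO; fluorescence was read kinetically for 3 min at 1 s intervals.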

The target of assay [16] is Estrogen receptor beta (Homo sapiens) (UniProt Q92731). Description: qHTS assay to identify small molecule antagonists of the estrogen receptor beta (ER-beta) signaling pathway (AID 1259378; active means well fitted inhibition curve with a large enough effect in the signal ratio in the repeat runs, not every such curve was filed as active; the % refers to the signal ratio). The method, boiled down: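 Antagonist mode: compounds added to beta-lactamase reporter HEK293T ER-beta-UAS cells stimulated with E2 (1nM final), 16 hr at 37C. LiveBLAzer B/G FRET substrate, 2 hours room temperature, fluorescence read-out.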
Sequence of Estrogen receptor beta (Homo sapiens) (Q92731 whole entry, looked up): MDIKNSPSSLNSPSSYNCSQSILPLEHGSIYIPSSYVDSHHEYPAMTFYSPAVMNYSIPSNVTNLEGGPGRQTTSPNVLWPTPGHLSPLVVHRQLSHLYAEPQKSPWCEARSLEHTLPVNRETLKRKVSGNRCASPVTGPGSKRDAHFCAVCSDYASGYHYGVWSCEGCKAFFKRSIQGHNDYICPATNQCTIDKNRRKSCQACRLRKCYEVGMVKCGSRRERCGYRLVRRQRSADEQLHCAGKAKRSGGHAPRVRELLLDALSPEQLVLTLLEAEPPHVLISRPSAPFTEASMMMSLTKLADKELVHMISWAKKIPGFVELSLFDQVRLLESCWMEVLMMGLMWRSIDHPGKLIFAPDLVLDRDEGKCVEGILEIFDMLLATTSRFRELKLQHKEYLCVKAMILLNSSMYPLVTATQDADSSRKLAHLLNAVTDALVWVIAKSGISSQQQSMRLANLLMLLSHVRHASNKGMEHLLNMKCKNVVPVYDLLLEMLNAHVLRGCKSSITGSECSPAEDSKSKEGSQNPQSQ

Assay [17] concerns the target Thyrotropin receptor (Homo sapiens) (UniProt P16473). The assay can be described thus: qHTS assay to identify small molecule antagonists of the thyroid stimulating hormone receptor (TSHR) signaling pathway (AID 1259385; calls by dose curve; further: nearly all actives have a fitted effect of over 20% in size). The essentials: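 Antagonist mode: compound-treated TSHR-expressing HEK293 cells were stimulated with 1.5 ng/mL TSH (final) in presence of Ro20-1724 for 30 min at RT. HTRF cAMP detection after 1 h; each compound tested at 15 concentrations, triplicate.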

Assay [18] can be described thus: qHTS assay to identify small molecule agonists of the progesterone receptor (PR) signaling pathway - cell viability counter screen (AID 1346799; calls by dose curve; further: nearly all actives have a fitted effect of over 45% in size). The method, boiled down:
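PR-UAS-bla HEK293T cells, 3,000 per well in medium with 2% charcoal-stripped FBS, were preincubated 6 hr at 37C, then exposed to compounds for 16 hr; viability was read as CellTiter-Glo luminescence after 30 min at room temperature.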

Assay [19] has as its target Estrogen receptor (Homo sapiens) (UniProt P03372). The assay can be described thus: qHTS assay to identify small molecule agonists of the estrogen receptor alpha (ER-alpha) signaling pathway in the presence of an antagonist (AID 1259383; calls by dose curve; further: top concentration of the series differs between compounds; nearly all actives have a fitted effect of over 15% in size). The essentials:
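VM7Luc4E2 cells express endogenous full-length ER-alpha with an ERE-luciferase reporter and were hormone-deprived for 5 days. Compounds at 15 concentrations were added with 10.0nM ICI-182,780 for 22hr at 37C. Luminescence was read with ONE-Glo.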

Structures are written as SMILES. A number with no mark means an inactive call. Results filed as inconclusive are left out. Activity calls are given as the source filed them. Unless noted, the call rests on the fitted dose curve; in most records, active means well fitted curve in the direction sought with a large enough effect in the repeat runs; inconclusive means weak or mixed curves; inactive means no such curve, though single readings can be large; an effect the other way counts as inactive or inconclusive.
On the % scale 0 is the no-effect control and ±100 the full control effect.

Sequence of Thyrotropin receptor (Homo sapiens) (P16473 whole entry, looked up): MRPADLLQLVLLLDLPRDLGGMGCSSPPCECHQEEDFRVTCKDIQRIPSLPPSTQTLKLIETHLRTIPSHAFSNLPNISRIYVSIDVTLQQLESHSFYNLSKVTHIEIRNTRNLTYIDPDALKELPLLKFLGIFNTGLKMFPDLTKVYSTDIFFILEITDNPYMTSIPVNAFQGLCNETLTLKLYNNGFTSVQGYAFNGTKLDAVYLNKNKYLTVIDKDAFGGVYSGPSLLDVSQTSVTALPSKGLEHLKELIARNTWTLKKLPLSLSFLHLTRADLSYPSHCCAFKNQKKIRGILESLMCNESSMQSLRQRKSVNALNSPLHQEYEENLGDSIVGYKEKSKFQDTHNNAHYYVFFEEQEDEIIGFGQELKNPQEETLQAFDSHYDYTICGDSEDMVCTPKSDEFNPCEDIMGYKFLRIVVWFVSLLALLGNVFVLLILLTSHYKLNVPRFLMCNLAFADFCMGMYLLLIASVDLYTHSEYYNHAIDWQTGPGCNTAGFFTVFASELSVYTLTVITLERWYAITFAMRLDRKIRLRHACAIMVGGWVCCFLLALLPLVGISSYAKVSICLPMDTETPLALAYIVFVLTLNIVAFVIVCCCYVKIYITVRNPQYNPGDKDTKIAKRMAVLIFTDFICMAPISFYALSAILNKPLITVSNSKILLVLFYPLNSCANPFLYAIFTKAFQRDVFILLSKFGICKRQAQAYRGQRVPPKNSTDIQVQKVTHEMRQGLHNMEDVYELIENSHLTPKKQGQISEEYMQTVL
Sequence of Thyrotropin-releasing hormone receptor (Homo sapiens) (P34981 whole entry, looked up): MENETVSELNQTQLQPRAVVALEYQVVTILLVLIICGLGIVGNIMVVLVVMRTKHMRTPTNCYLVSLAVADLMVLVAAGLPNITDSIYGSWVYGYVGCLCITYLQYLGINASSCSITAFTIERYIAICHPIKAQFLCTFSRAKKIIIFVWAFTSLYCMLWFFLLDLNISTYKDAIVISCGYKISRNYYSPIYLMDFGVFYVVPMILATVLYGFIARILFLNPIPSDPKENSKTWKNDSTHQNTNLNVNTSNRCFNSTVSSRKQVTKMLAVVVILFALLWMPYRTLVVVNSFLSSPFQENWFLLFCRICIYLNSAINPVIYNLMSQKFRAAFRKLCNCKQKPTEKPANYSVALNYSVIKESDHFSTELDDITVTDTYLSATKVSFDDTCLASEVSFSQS
Sequence of Androgen receptor (Homo sapiens) (P10275 whole entry, looked up): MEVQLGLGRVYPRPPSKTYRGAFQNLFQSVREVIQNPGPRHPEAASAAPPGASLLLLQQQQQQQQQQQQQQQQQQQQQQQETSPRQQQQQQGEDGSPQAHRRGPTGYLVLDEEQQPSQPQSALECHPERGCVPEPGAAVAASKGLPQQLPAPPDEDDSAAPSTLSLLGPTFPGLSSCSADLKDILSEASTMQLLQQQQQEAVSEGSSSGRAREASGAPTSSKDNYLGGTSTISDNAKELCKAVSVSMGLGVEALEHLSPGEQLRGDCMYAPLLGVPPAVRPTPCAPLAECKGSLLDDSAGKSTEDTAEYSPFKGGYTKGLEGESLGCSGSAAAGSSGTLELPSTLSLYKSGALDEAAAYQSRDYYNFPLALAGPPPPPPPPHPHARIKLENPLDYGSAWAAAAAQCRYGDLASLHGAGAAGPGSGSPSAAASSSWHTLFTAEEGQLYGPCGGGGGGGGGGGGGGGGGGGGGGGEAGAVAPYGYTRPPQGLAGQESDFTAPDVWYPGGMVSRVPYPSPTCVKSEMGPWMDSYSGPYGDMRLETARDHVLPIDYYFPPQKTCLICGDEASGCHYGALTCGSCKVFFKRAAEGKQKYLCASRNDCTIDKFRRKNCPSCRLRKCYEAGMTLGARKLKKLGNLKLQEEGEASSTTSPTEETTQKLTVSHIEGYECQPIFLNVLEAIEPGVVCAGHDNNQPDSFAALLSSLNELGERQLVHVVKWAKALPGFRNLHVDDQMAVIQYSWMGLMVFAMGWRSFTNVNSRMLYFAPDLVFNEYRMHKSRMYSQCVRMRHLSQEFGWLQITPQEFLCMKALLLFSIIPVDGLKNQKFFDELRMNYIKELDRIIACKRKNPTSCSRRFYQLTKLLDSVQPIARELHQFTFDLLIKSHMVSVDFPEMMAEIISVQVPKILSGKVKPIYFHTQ
Sequence of Estrogen receptor (Homo sapiens) (P03372 whole entry, looked up): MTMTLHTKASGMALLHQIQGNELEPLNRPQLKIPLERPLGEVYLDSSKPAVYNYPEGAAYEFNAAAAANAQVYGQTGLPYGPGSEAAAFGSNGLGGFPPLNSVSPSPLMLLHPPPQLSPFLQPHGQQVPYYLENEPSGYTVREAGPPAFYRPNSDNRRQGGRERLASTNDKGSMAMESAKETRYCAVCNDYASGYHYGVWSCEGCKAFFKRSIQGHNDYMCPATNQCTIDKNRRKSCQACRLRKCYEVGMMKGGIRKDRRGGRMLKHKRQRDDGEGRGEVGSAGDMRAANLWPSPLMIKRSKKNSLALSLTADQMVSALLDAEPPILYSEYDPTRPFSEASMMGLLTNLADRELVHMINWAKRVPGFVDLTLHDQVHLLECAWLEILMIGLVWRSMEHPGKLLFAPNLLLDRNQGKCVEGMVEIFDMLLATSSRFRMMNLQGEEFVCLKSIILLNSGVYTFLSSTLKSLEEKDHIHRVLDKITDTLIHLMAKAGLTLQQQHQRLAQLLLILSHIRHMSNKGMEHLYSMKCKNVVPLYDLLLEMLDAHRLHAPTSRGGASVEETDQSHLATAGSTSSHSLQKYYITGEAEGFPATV

Take `NC(=S)N/N=C/c1cccnc1`: the Potency result in assay [1], in [2], in assay [3], in [4], in assay [5] and in assay [6] was “inactive” each time. Besides, the Potency entry in assay [7], in assay [9], in assay [10], in [11], in [12] and in assay [15] was “inactive” throughout. Further, the compound was classed as inactive in assay [8], in [13] and in assay [14].
In the case of `COc1ccccc1OC(=O)Oc1ccccc1OC`, the Potency entry in assay [1], in assay [16], in assay [2], in [4], in [6] and in [17] was “inactive” each time. The Potency result in assay [7], in assay [10], in assay [18], in assay [11], in assay [12] and in [15] was “inactive” each time. For the same compound, the Potency in [3] is 23.7 µM (active); in assay [9] it was 26.6 µM (active). The result in [8], in assay [13] and in [14] was inactive.
Take `NC[C@H]1O[C@H](O[C@H]2[C@H](O)[C@@H](O[C@H]3O[C@H](CO)[C@@H](O)[C@H](N)[C@H]3O)[C@H](N)C[C@@H]2N)[C@H](O)[C@@H](O)[C@@H]1O`: the activity change, negative = inhibition was -24.7% [at 8.39 µM] in [1] and -7.09% [at 8.39 µM] in assay [17]. Also, the activity change, negative = cytotoxicity is 1.81% [at 8.39 µM] in assay [2]; 5.67% [at 8.39 µM] in assay [3]; 0.386% [at 8.39 µM] in [5]; -3.74% [at 8.39 µM] in assay [7]; 1.76% [at 8.39 µM] in [10]; 4.11% [at 6.97 µM] in assay [12]. The cAMP activity change in assay [6] is 0.52% [at 8.39 µM, stronger effect = higher value]. Also, the activation in assay [8] is 0.496% [at 8.39 µM]; in assay [13], -1.71% [at 6.97 µM]. The viability change, negative = cytotoxic in assay [11] was 0.819% [at 6.97 µM].
Regarding `O=C(O)[C@@H]1[C@H]2C[C@H]3c4[nH]c5ccccc5c4CCN3C[C@@H]2CC[C@@H]1O`, the Potency result in assay [1], in assay [2], in assay [3], in assay [4], in [5] and in [19] was “inactive” throughout. Moreover, the Potency result in [6], in assay [17], in [7], in assay [9], in [10] and in assay [12] was “inactive” each time. Moreover, the Potency entry in assay [15] is “inactive”. Further, the call in [8], in assay [13] and in [14] was inactive.
As to `Nc1ccc(C(=O)Nc2ccccc2N)cc1`, the Potency entry in [1], in assay [2], in assay [19], in [6], in assay [17] and in assay [7] was “inactive” in each case. The Potency result in assay [11] and in assay [12] was “inactive” in each case. For the same compound, the results for the Potency in [3], in assay [4] and in [10] were 0.841 µM (active), 5.96 µM (active) and 13.3 µM (active), respectively. Further, the outcome in assay [13] was inactive.
As to `CCN(CC)C(C)CN1c2ccccc2Sc2ccccc21` (centres undefined), the Potency result in assay [1], in assay [16], in assay [2], in [3], in [5] and in assay [19] was “inactive” in each case. Also, the Potency entry in assay [6], in assay [17], in [7], in assay [10], in [18] and in [11] was “inactive” in each case. In addition, the Potency entry in assay [12] is “inactive”. The result in [8] and in assay [13] was inactive.
For `COCCO`, the Potency entry in assay [1], in [2], in assay [3], in assay [5], in assay [19] and in [7] was “inactive” in each case. Further, the Potency entry in assay [9], in assay [10], in assay [18], in assay [11], in assay [12] and in assay [15] was “inactive” each time. Moreover, the call in assay [8], in assay [13] and in assay [14] was inactive.
Turning to `COc1ccc(OC)c(OC)c1`, the Potency result in assay [1], in [16], in [2], in [3], in assay [19] and in assay [6] was “inactive” each time. The Potency result in assay [17], in [7], in assay [9], in assay [10], in assay [18] and in assay [11] was “inactive” in each case. In addition, the Potency result in assay [12] and in assay [15] was “inactive” in each case. Further, the outcome in assay [8], in assay [13] and in assay [14] was inactive.

Values taken from PubChem BioAssay (Tox21).
